{"source": "PubChem BioAssay (NCATS)", "note": "Inconclusive results are not listed. The source made the active and inactive calls. Calls follow the shape of the dose curve; as a rule, active = well fitted curve in the direction sought with a large enough effect in the signal ratio, with a control signal flat (not every such curve was filed as active); inconclusive = small, poorly fitted or top-dose-only effect, or a change in a side signal; inactive = no such curve, though single readings can be large or run the other way; the % refers to the signal ratio.", "data": [{"assay": "qHTS Assay for Identification of Small Molecule Inducers of Hypoxia Response (AID 2120)", "conditions": "hypoxia response reporter cells, beta-lactamase ratio readout; series mostly up to 104 µM", "description": "NIH Chemical Genomics Center [NCGC]\nNIH Molecular Libraries Screening Centers Network [MLSCN]\nNational Institutes of Environmental Health Sciences [NIEHS]\nNational Toxicology Program [NTP]\nHypoxia-inducible factor-1 (HIF-1) is the major hypoxia-regulated transcription factor that controls cellular responses to low oxygen concentration. HIF-1 is composed of two subunits: hypoxia responsive HIF-1a and constitutively expressed HIF-1b, which is also known as aryl hydrocarbon receptor nuclear translocator. During hypoxic conditions, HIF-1a heterodimerizes with HIF-1b and translocates into the nucleus where the HIF-1 complex binds to the hypoxia-response element (HRE) and activates expression of target genes such as VEGF (vascular endothelial growth factor). The HIF-1 pathway is essential to normal growth and development, and is involved in the pathophysiology of cancer, inflammation, and ischemia.\nUsing a beta-lactamase reporter-gene under control of the hypoxia response element, a cell-based assay [CellSensor(TM) HRE-bla ME-180 developed by Invitrogen Corp.] was used to measure hypoxia-induced signaling. Library compounds were measured for their ability to induce the reporter gene activity. Compounds were screened in a titration series in 1536-well format. The inducers were identified based on the AC50 values derived from the screening data.\nNCGC Assay Protocol Summary\n2500 cells/5uL in Opti-MEM medium containing 0.5% dialyzed FBS, 0.1 mM NEAA, 1 mM sodium pyruvate and 10 mM HEPES was dispensed into 1536-well plates and cells were cultured at 37 degrees Celsius for 4-5 hours and then 23 nL of compounds or DMSO were delivered to each well using a pin tool. The plates were incubated at 37 degrees Celsius for 17 hours. 1 uL of CCF4-dye mixture was added to each well. After incubated at room temperature for 2.5 hours the plates were measured on an EnVision plate reader at Excitation 405nm, Emission1=460nm and Emission 2=530nm. The %Activity was determined from the ratio of 460nm/530nm.", "values": [{"smiles": "c1ccc(OP(Oc2ccccc2)Oc2ccccc2)cc1", "outcome": "inactive"}, {"smiles": "BrCCBr", "outcome": "inactive"}, {"smiles": "c1nc[nH]n1", "outcome": "inactive"}, {"smiles": "CC(=O)[O-].CC(=O)[O-].O.O.O.[Pb+2]", "outcome": "inactive"}, {"smiles": "COC(=O)NC(=S)Nc1ccccc1NC(=S)NC(=O)OC", "outcome": "inactive"}, {"smiles": "CCCCOC(=O)c1ccccc1C(=O)OCCCC", "outcome": "inactive"}, {"smiles": "COP(=S)(OC)Oc1ccc([N+](=O)[O-])cc1", "outcome": "inactive"}, {"smiles": "CCSC(=O)Cl", "outcome": "inactive"}, {"smiles": "Clc1ccc2ccccc2c1", "outcome": "inactive"}, {"smiles": "CCOc1ccc(N)cc1", "outcome": "inactive"}, {"smiles": "O=C(O)COc1ccc(Cl)cc1Cl", "outcome": "inactive"}, {"smiles": "CCCC(=O)Cl", "outcome": "inactive"}, {"smiles": "CCc1cccc(CC)c1N(COC)C(=O)CCl", "outcome": "inactive"}, {"smiles": "NC(=S)Nc1ccccc1", "outcome": "inactive"}, {"smiles": "Clc1nc(Cl)nc(Nc2ccccc2Cl)n1", "outcome": "inactive"}, {"smiles": "CCNc1nc(Cl)nc(NC(C)C)n1", "outcome": "inactive"}, {"smiles": "ClC(Cl)=C(Cl)C(Cl)=C(Cl)Cl", "outcome": "inactive"}, {"smiles": "COc1ccc(N)cc1", "outcome": "inactive"}, {"smiles": "c1ccc(-c2ccccc2)cc1", "outcome": "inactive"}, {"smiles": "O=NN(CCO)CCO", "outcome": "inactive"}, {"smiles": "C[C@]12CC[C@H]3[C@@H](CCC4=CC(=O)CC[C@@]43C)[C@@H]1CC[C@@H]2O", "outcome": "inactive"}, {"smiles": "[O-][Br+2]([O-])O", "outcome": "inactive"}, {"smiles": "COC1=CC(=O)OC(CCc2ccccc2)C1", "note": "(stereo not given)", "outcome": "inactive"}, {"smiles": "Cc1ccc([N+](=O)[O-])cc1C", "outcome": "inactive"}, {"smiles": "COC1=CC(=O)O[C@@H](/C=C/c2ccc3c(c2)OCO3)C1", "outcome": "inactive"}, {"smiles": "Nc1ccccc1Cl", "outcome": "inactive"}, {"smiles": "ClC(Cl)=C(Cl)Cl", "outcome": "inactive"}, {"smiles": "CC(C)(C)OO", "outcome": "inactive"}, {"smiles": "C1CCC2CCCCC2C1", "note": "(stereo not given)", "outcome": "inactive"}, {"smiles": "CC(C)(c1ccccc1)c1ccc(O)cc1", "outcome": "inactive"}, {"smiles": "ClC1=C(Cl)C2(Cl)C3C4CC(C5OC45)C3C1(Cl)C2(Cl)Cl", "note": "(stereo not given)", "outcome": "inactive"}, {"smiles": "CCCCOCCOP(=O)(OCCOCCCC)OCCOCCCC", "outcome": "inactive"}, {"smiles": "Nc1ccc(Br)cc1", "outcome": "inactive"}, {"smiles": "CCC[CH2][Sn]([Cl])([Cl])[Cl]", "outcome": "inactive"}, {"smiles": "Cc1ccccc1N", "outcome": "inactive"}, {"smiles": "CCN(CC)c1ccccc1", "outcome": "inactive"}, {"smiles": "CN=C=S", "outcome": "inactive"}, {"smiles": "ClC(Cl)=C(c1ccc(Cl)cc1)c1ccc(Cl)cc1", "outcome": "inactive"}, {"smiles": "Clc1cccc(C(Cl)(Cl)Cl)n1", "outcome": "inactive"}, {"smiles": "CCCOC(=O)c1ccccc1C(=O)OCCC", "outcome": "inactive"}]}]}
